Measurements: PubChem BioAssay (NCATS)
Inconclusive results are not listed. The source made the active and inactive calls. Calls follow the shape of the dose curve; as a rule, active = well fitted curve in the direction sought with a large enough effect; inconclusive = small, poorly fitted or top-dose-only effect, or another doubt; inactive = no such curve, though single readings can be large; an effect the other way counts as inactive or inconclusive.

Columns and labels:
CRL-7250 = normal cell line; assay: Cytotoxic Profiling of Annotated Libraries Using Quantitative High-Throughput Screening (AID 1296008); details: Five cell lines viability, CellTiter-Glo ATP luminescence, 48-72 h; max response: stronger effect = lower value; also: nearly all actives have a fitted effect of over 60% in size; as to max response: % is scaled to controls: 0 for no effect and ±100 for the full control effect
Procedure, shortened: (§1)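 Cytotoxicity was measured as CellTiter-Glo ATP luminescence, read after 10 min at room temperature. Compound treatment of the cells lasted 48 or 72 hr at 37 degrees Celsius in a qHTS format.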

HEK293 = assay: as above; details: Five cell lines viability, CellTiter-Glo ATP luminescence, 48-72 h; max response: stronger effect = lower value
Procedure, shortened: as §1

HaCat [1] = assay: as above; details: Five cell lines viability, CellTiter-Glo ATP luminescence, 48-72 h; max response: stronger effect = lower value
Procedure, shortened: as §1

KB-3-1 = assay: as above; details: Five cell lines viability, CellTiter-Glo ATP luminescence, 48-72 h; max response: stronger effect = lower value
Procedure, shortened: as §1

NIH3T3 = assay: as above; details: Five cell lines viability, CellTiter-Glo ATP luminescence, 48-72 h; max response: stronger effect = lower value
Procedure, shortened: as §1

HACAT [2] = assay: qHTS assay to identify novel small-molecules to repurpose for Merkel cell carcinoma treatment (AID 1296009); details: MCC and control cell lines, CellTiter-Glo viability, 72 h; at 44.8 µM (top of the series) unless noted; also: nearly all actives have a fitted effect of over 60% in size
Procedure, shortened: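 Cell viability measured by CellTiter-Glo following 72 hr compound treatment at 37 degree celsius, with NPC and MIPE libraries tested in 8- and 11-point concentration series.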

C33A = assay: Primary qHTS to identify gynecologic anti-cancer compounds using libraries of approved drugs and bioactive compounds (AID 1345084); details: Gynecologic cancer cell panel viability, ATPlite luminescence, 48 h; series mostly up to 57.5 µM; also: % is scaled to controls: 0 for no effect and ±100 for the full control effect; nearly all actives have a fitted effect of over 55% in size
Procedure, shortened: (§2)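 Cell viability after 48 h drug treatment, ATPlite luminescence readout; five doses.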

CAOV3 = assay: as above; details: Gynecologic cancer cell panel viability, ATPlite luminescence, 48 h; series mostly up to 57.5 µM
Procedure, shortened: as §2

CASKI = assay: as above; details: Gynecologic cancer cell panel viability, ATPlite luminescence, 48 h; series mostly up to 57.5 µM
Procedure, shortened: as §2

Es-2 = assay: as above; details: Gynecologic cancer cell panel viability, ATPlite luminescence, 48 h; series mostly up to 57.5 µM
Procedure, shortened: as §2

HeLa = assay: as above; details: Gynecologic cancer cell panel viability, ATPlite luminescence, 48 h; series mostly up to 57.5 µM
Procedure, shortened: as §2

Hek293T = assay: as above; details: Gynecologic cancer cell panel viability, ATPlite luminescence, 48 h, control line for the selectivity index; series mostly up to 57.5 µM
Procedure, shortened: as §2

JEG-3 = assay: as above; details: Gynecologic cancer cell panel viability, ATPlite luminescence, 48 h; series mostly up to 57.5 µM
Procedure, shortened: as §2

OV90 = assay: as above; details: Gynecologic cancer cell panel viability, ATPlite luminescence, 48 h; series mostly up to 57.5 µM
Procedure, shortened: as §2

Cc1cc(Cn2cnc3c2CC(C(=O)O)N(C(=O)C(c2ccccc2)c2ccccc2)C3)ccc1N(C)C (centres undefined)
inactive: outcome (CRL-7250) | max response (HEK293) -1.68% | outcome (HaCat [1]) | max response (KB-3-1) 5.82% | max response (NIH3T3) 1.33% | outcome (HACAT [2]) | Potency (C33A) | Potency (CAOV3) | outcome (CASKI) | Potency (Es-2) | Potency (HeLa) | Potency (Hek293T) | Potency (JEG-3) | Potency (OV90)

OC[C@H]1O[C@@H](OC[C@H]2O[C@@H](OCc3ccccc3)[C@H](O)[C@@H](O)[C@@H]2O)[C@H](O)[C@@H](O)[C@@H]1O
inactive: outcome (CRL-7250) | max response (HEK293) -4.26% | outcome (HaCat [1]) | outcome (KB-3-1) | max response (NIH3T3) -6.32% | outcome (HACAT [2]) inactive [at 17.4 µM] | Potency (C33A) | Potency (CAOV3) | outcome (CASKI) | Potency (Es-2) | Potency (HeLa) | Potency (Hek293T) | Potency (JEG-3) | Potency (OV90)

C[C@@H]1CC[C@]2(C(=O)O[C@@H]3O[C@H](CO[C@@H]4O[C@H](CO)[C@@H](O[C@@H]5O[C@@H](C)[C@H](O)[C@@H](O)[C@H]5O)[C@H](O)[C@H]4O)[C@@H](O)[C@H](O)[C@H]3O)CC[C@]3(C)C(=CCC4[C@@]5(C)C[C@@H](O)[C@H](O)[C@@](C)(CO)C5CC[C@]43C)C2[C@H]1C (some centres undefined)
inactive: max response (CRL-7250) -0.89% | max response (HEK293) -0.975% | outcome (HaCat [1]) | max response (KB-3-1) 3.97% | max response (NIH3T3) 1.43% | outcome (HACAT [2]) inactive [at 9.27 µM] | activity change, negative = cytotoxicity (C33A) -0.2% [at 11.6 µM] | activity change, negative = cytotoxicity (CAOV3) -4.15% [at 11.6 µM] | activity change, negative = cytotoxicity (CASKI) 20.3% [at 11.6 µM] | activity change, negative = cytotoxicity (Es-2) -3.91% [at 11.6 µM] | activity change, negative = cytotoxicity (HeLa) 11% [at 11.6 µM] | activity change, negative = cytotoxicity (Hek293T) -0.706% [at 11.6 µM] | activity change, negative = cytotoxicity (JEG-3) 0.915% [at 11.6 µM] | activity change, negative = cytotoxicity (OV90) -1.43% [at 11.6 µM]

On1ncc(C2CCNCC2)c1-c1cccc(-c2ccccc2)c1
inactive: outcome (CRL-7250) | max response (HEK293) -1.77% | outcome (HaCat [1]) | max response (KB-3-1) 8.99% | max response (NIH3T3) 1.04% | outcome (HACAT [2]) | Potency (C33A) | Potency (CAOV3) | outcome (CASKI) | Potency (Es-2) | Potency (HeLa) | Potency (Hek293T) | Potency (JEG-3) | Potency (OV90)

CS(=O)(=O)c1ccccc1N1CCN(c2nc3c(c(=O)[nH]2)CSCC3)CC1
inactive: max response (CRL-7250) 0.787% | max response (HEK293) 1.58% | outcome (HaCat [1]) | max response (KB-3-1) -11.7% | max response (NIH3T3) -5.12% | outcome (HACAT [2]) | Potency (C33A) | Potency (CAOV3) | outcome (CASKI) | Potency (Es-2) | Potency (HeLa) | Potency (Hek293T) | Potency (JEG-3) | Potency (OV90)

O=C(OCC1=CC(Cl)C(O)C(OC(=O)c2ccccc2)C1O)c1ccccc1 (centres undefined)
inactive: max response (CRL-7250) 2.93% | max response (HEK293) -7.58% | outcome (HaCat [1]) | outcome (KB-3-1) | max response (NIH3T3) 1.71% | outcome (HACAT [2]) inactive [at 17.4 µM] | Potency (C33A) | Potency (CAOV3) | outcome (CASKI) | Potency (Es-2) | Potency (HeLa) | Potency (Hek293T) | Potency (JEG-3) | Potency (OV90)

CC(=O)O[C@@H]1C[C@@H](C)[C@](O)(CCC2=CC(=O)OC2)[C@@]2(C)CCCC(C)(C)C12 (some centres undefined)
inactive: outcome (CRL-7250) | max response (HEK293) -5.82% | outcome (HaCat [1]) | max response (KB-3-1) 9.64% | max response (NIH3T3) 2.01% | outcome (HACAT [2]) | Potency (C33A) | Potency (CAOV3) | outcome (CASKI) | Potency (Es-2) | Potency (HeLa) | Potency (Hek293T) | Potency (JEG-3) | Potency (OV90)

O=C(O)CC1CCC(c2ccc(-c3ccc(Nc4ccc(C(F)(F)F)nc4)cn3)cc2)CC1 (centres undefined)
inactive: max response (CRL-7250) 3.84% | max response (HEK293) -8.47% | outcome (HaCat [1]) | max response (KB-3-1) -6.84% | max response (NIH3T3) 2.56% | outcome (HACAT [2]) | Potency (C33A) | Potency (CAOV3) | outcome (CASKI) | Potency (Es-2) | Potency (HeLa) | Potency (Hek293T) | Potency (JEG-3) | Potency (OV90)

CC1(C)CC2C3=CCC4[C@@]5(C)CC[C@H](OC6OCC(O)C(OC7OC(CO)C(O)C(O)C7O)C6O)C(C)(C)C5CC[C@@]4(C)[C@]3(C)C[C@H](O)[C@@]2(CO)[C@H](OC(=O)c2ccccc2)C1 (some centres undefined)
inactive: max response (CRL-7250) -5.7% | max response (HEK293) -22% | outcome (HaCat [1]) | max response (KB-3-1) -6.42% | max response (NIH3T3) -2.6% | outcome (HACAT [2]) inactive [at 9.27 µM] | activity change, negative = cytotoxicity (C33A) -0.821% [at 11.6 µM] | activity change, negative = cytotoxicity (CAOV3) -7.46% [at 11.6 µM] | activity change, negative = cytotoxicity (CASKI) -3.21% [at 11.6 µM] | activity change, negative = cytotoxicity (Es-2) -3.08% [at 11.6 µM] | activity change, negative = cytotoxicity (HeLa) 2.29% [at 11.6 µM] | activity change, negative = cytotoxicity (Hek293T) 17.5% [at 11.6 µM] | activity change, negative = cytotoxicity (JEG-3) 8.97% [at 11.6 µM] | activity change, negative = cytotoxicity (OV90) 18.5% [at 11.6 µM]

COc1cc(C2Oc3c(OC)cc(CCCO)cc3C2CO)ccc1O (centres undefined)
inactive: outcome (CRL-7250) | max response (HEK293) 3.43% | outcome (HaCat [1]) | outcome (KB-3-1) | max response (NIH3T3) -0.27% | outcome (HACAT [2]) | Potency (C33A) | Potency (CAOV3) | outcome (CASKI) | Potency (Es-2) | Potency (HeLa) | Potency (Hek293T) | Potency (JEG-3) | Potency (OV90)

CCCC(C(=O)O)c1c(C)nc2ccc(Cl)cc2c1-c1ccccc1 (centres undefined)
inactive: max response (CRL-7250) 3.26% | max response (HEK293) -5.83% | outcome (HaCat [1]) | max response (KB-3-1) 2.25% | max response (NIH3T3) 1.27% | outcome (HACAT [2]) | Potency (C33A) | Potency (CAOV3) | outcome (CASKI) | Potency (Es-2) | Potency (HeLa) | Potency (Hek293T) | Potency (JEG-3) | Potency (OV90)
